Reference: paper PMC4336329 (PLoS ONE, 2015)
In all, about 310,000 compounds went through this assay and about 14,000 (4.5%) showed an effect of 50% or more. The effect is printed as a negative number. This is one part of a sample in which strong results are shown more often than they occur.

Molecular target: human ether-à-go-go-related gene (hERG) potassium channel (human, UniProt Q12809)
Assay: primary screen, population patch clamp on CHO cells stably expressing hERG; higher = less effect of the substance
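Further: peak tail current of the secondary pulse compared with the same well before compound.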

Chain of human ether-à-go-go-related gene (hERG) potassium channel (Q12809 whole entry, looked up): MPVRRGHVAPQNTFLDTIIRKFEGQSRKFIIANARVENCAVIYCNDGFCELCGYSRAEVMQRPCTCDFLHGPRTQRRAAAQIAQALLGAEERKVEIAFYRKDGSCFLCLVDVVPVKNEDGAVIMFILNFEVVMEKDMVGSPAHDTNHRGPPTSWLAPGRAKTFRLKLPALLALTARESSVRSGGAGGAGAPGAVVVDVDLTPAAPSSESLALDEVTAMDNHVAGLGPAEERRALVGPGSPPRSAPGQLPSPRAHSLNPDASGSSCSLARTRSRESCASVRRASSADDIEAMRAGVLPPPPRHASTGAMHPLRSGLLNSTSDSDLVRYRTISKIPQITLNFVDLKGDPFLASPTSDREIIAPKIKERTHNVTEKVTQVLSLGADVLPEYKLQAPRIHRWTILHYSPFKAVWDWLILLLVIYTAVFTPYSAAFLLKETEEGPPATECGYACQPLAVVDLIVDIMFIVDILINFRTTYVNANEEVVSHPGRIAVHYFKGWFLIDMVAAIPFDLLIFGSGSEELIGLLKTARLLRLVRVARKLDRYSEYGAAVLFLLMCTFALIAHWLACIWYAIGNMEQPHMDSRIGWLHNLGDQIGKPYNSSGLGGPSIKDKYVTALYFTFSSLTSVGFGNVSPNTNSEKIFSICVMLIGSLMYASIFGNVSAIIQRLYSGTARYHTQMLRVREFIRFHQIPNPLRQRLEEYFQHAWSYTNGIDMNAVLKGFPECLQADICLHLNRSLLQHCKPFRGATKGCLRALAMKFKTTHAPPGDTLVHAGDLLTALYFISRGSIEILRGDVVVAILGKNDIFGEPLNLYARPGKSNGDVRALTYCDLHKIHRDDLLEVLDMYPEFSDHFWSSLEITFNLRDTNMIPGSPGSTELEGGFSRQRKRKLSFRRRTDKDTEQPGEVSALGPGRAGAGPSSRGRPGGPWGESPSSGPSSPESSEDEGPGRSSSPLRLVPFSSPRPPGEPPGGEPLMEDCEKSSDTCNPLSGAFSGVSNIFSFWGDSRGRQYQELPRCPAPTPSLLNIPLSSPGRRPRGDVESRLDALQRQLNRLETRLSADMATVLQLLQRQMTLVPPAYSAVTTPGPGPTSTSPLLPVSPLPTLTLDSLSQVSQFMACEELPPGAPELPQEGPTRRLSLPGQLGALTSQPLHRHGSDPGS

Structure (SMILES)	hERG current change (%, negative = inhibition) at 10uM [%]
Cc1nc2ccc(S(=O)(=O)NCC(=O)N3CCN(c4ccccc4)CC3)cc2s1	-1.33
C/C(N)=C(/C#N)C(=O)CSc1nc2cc(Cl)ccc2c(=O)n1Cc1ccco1	16.8
O=C(/C=C/c1ccccc1[N+](=O)[O-])N1CCN(c2ccc(F)cc2)CC1	-56.5
CNC(=S)Nc1cc(Cl)ccc1Oc1ccccc1	-6.86
CN(CCCN1CCOCC1)C(=O)c1cc(COc2cccc(C(F)(F)F)c2)on1	-40.5
CC1CC(C)CN(S(=O)(=O)c2ccc(NC(=O)C3CC(=O)N(Cc4ccccc4)C3)cc2)C1 (stereo not drawn)	17.3
CCN(CC)CCN(C(=O)c1ccc(C(=O)c2ccccc2)cc1)c1nc2ccc(OC)cc2s1.Cl	-45.9
COc1ccc(C(=O)N2CCN(CCCc3ccccc3)CC2)cc1OC.O=C(O)C(=O)O	-73.3
O=C(NC1CCCCC1)C(c1cccs1)N(Cc1cccs1)C(=O)c1cccs1 (stereo not drawn)	-12.2
CCN(CC)c1ccc(NC(=O)c2ccc(=O)[nH]c2)cc1S(=O)(=O)Nc1ccc(OC)cc1	-7.22
COc1ccc(N2CCN(CC(O)COC(c3ccccc3)c3ccccc3)CC2)cc1 (stereo not drawn)	-64.9
CC(=O)c1csc(CS(=O)(=O)c2ccccn2)n1	5.4
CN(c1cccc2cccnc12)S(=O)(=O)c1ccccc1	-8.43
COCCn1c(SCc2ccc(OC)c(F)c2)nc2ccccc2c1=O	-2.82
O=C(NCCN1CCOCC1)c1cc(Sc2cccc(Cl)c2)nc2ccccc12	-77.2
CC(=O)c1cc2c(cc1N(C(=O)Cn1nnc3ccccc31)C(C(=O)NCCC(C)C)c1cccnc1)OCO2 (stereo not drawn)	8.92
O=c1c2ccccc2nc(SCCN2CCOCC2)n1CCc1ccccc1	-15.4
COc1cc(OC)cc(-c2n[nH]c(=S)n2-c2ccc3c(c2)OCO3)c1	15.4
CC(=O)Nc1ccc2c(CSc3nnc(-c4cccnc4)n3-c3ccc(C)cc3C)cc(=O)oc2c1	-17.8
C=C1Cn2c(nnc2-c2ccc(Cl)cc2)S1	-27.4
O=C(C[n+]1ccc(C(=O)N/N=C/c2ccc(Br)cc2)cc1)c1ccccc1.[Br-]	-63.6
O=C(N/N=C/c1ccc(O)cc1)NC12CC3CC(CC(C3)C1)C2	-55.7
Cc1oc(-c2ccccc2Cl)nc1CN1CCCN(C(=O)c2ccco2)CC1	-65.4

Structure (SMILES)	hERG current change (%, negative = inhibition) at 10uM [%]
CC(=O)Nc1ccc(S(=O)(=O)NC(C)C(=O)NCCc2ccc(F)cc2)cc1 (stereo not drawn)	11.3
CCN1CCN(c2ccc(S(=O)(=O)N3CCCCC3)cc2NC(=O)c2sccc2C)CC1	-71.4
CCCN(CC(=O)Nc1ccccc1OC)C(=O)c1cc(-c2cccs2)nn1-c1ccccc1	-9.02
Cc1cc(=O)oc2cc(Oc3ccc([N+](=O)[O-])cc3C(F)(F)F)ccc12	-15
Cc1nnc(SCC(=O)Nc2ccc(N3CCOCC3)cc2)o1	10.3
COc1cccc(CNc2nc3ccccc3n2CCN2CCCCC2)c1OC	-63.6
CN(c1ccc(OC(=O)CC2OC(=O)c3ccccc32)cc1)S(=O)(=O)c1ccccc1 (stereo not drawn)	-8.52
Cl.NC(=O)C1CCN(C(c2ccccc2F)c2nnnn2Cc2ccco2)CC1 (stereo not drawn)	11.1
Cc1cccc(Nc2ccccc2C(=O)O)c1C	2.88
O=C(Cc1cccs1)NCc1cccc(F)c1	14.4
CC(=O)c1ccc(OC(=O)Cc2cccc3ccccc23)cc1	3.13
COC(=O)c1cc(S(=O)(=O)NC2CCCCC2)cn1C	10.5
C/C=C(\C)CN1CCC(n2nccc2NC(=O)CCc2ccccc2)CC1	-28.9
O=C(Nc1cccc(Cl)c1)Nc1cnccn1	29.1
Cn1c(SCc2ccc(C#N)cc2)nnc1-c1ccccc1	-29
COc1cc(C2/C(=C(/O)c3ccccc3)C(=O)C(=O)N2c2ccccn2)ccc1O (stereo not drawn)	25.1
COc1cccc(-c2nc(C(=O)NCC3CCCO3)cc3c2[nH]c2ccccc23)c1 (stereo not drawn)	-26.4
CN(C)C1(CNC(=O)C2CCN(S(=O)(=O)c3c(Cl)cccc3Cl)CC2)CCCCC1	-67.5
O=C(c1ccco1)N1CCN(Cc2cccc(F)c2)CC1	-0.928
Cc1cc(C)n2nc(C(=O)NCc3ccco3)cc2n1	10.4
Cc1nc2ccsc2c(=O)n1-c1cccc(Cl)c1	14.4
CCOc1ccc(NC(=O)Nc2cc(C(=O)O)ccc2N2CC3CC(C2)c2cccc(=O)n2C3)cc1 (stereo not drawn)	12.4
